Activity calls are given as the source filed them. Unless noted, how the calls were made is not given here.
Assays:
[1] = A549 cell viability effects, profiling panel, calcein-AM fluorescence, 48 h, basal (AID 1162); settings: higher = more signal; further: test concentration not given here
[2] = adipocyte viability effects, profiling panel, cell-based, 3T3-L1 adipocytes, calcein-AM fluorescence, 48 h, basal (AID 1163); settings: 3T3-L1 adipocytes viability, higher = more signal; further: test concentration not given here
[3] = HepG2 cell viability effects, profiling panel, calcein-AM fluorescence, 48 h, basal (AID 1164); settings: higher = more signal; further: test concentration not given here
[4] = MM1S cell viability effects, profiling panel, calcein-AM fluorescence, 48 h, basal (AID 1165); settings: higher = more signal;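 further: viability of MM1S multiple myeloma cells under basal unstimulated conditions; test concentration not given here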
[5] = basal RPMI8226 viability, no added stimulus, profiling panel, cell-based, calcein-AM fluorescence, 48 h, PK04 Diversity Set (AID 1166); settings: RPMI8226 myeloma viability, higher = more signal;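 further: cells grown under basal conditions without added stimulus; test concentration not given here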
[6] = basal HepG2 mitochondrial membrane potential changes, profiling panel, cell-based, JC-1 fluorescence, 24 h, 100 nL compound (AID 1167); settings: higher = more signal; further: test concentration not given here
[7] = basal 3T3-L1 adipocyte mitochondrial potential changes, profiling panel, cell-based, JC-1 fluorescence, 3T3-L1 adipocytes, 24 h, 100 nL compound (AID 1168); settings: JC-1 mitochondrial fluorescence, higher = more signal, called active from +8 up or from −8 down; further: test concentration not given here
[8] = basal RPMI8226 mitochondrial membrane potential changes, profiling panel, cell-based, JC-1 fluorescence, 24 h, 100 nL compound (AID 1169); settings: RPMI8226 myeloma, JC-1 mitochondrial potential fluorescence, higher = more signal; further: test concentration not given here
[9] = basal MM1S mitochondrial membrane potential changes, profiling panel, cell-based, JC-1 fluorescence, 24 h, 100 nL compound (AID 1170); settings: higher = more signal; further: test concentration not given here
[10] = A549 lung cancer cell viability effects, profiling panel, resazurin fluorescence, 24 h, PK04 Diversity Set (AID 1171); settings: higher = more signal, called active from +8 up or from −8 down; further: test concentration not given here
[11] = HepG2 liver cancer cell viability effects, profiling panel, resazurin fluorescence, 24 h, PK04 Diversity Set (AID 1172); settings: higher = more signal; further: test concentration not given here
[12] = basal S. cerevisiae growth modulation, no modifier, primary screen, OD600, strain BY4716, 24 h, basal condition (AID 1173); settings: OD600, 24 h, higher = more signal, called active from +8 up or from −8 down
[13] = MM1S myeloma cell viability, profiling panel, resazurin fluorescence, basal, 24 h, PK04 Diversity Set (AID 1174); settings: higher = more signal, called active from +8 up or from −8 down;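 further: MM1S multiple myeloma cell line; test concentration not given here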
[14] = molecular target: Dihydroorotate dehydrogenase (quinone), mitochondrial (Plasmodium falciparum (isolate 3D7)) (UniProt Q08210); assay: PfDHODH enzyme inhibitors, primary screen, biochemical, C-terminal His tag, absorbance 600 nm (AID 1175); settings: DCIP absorbance 600 nm, higher = more signal, called active from +8 up or from −8 down;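 further: recombinant parasite enzyme with a five histidine tag at its C terminus; test concentration not given here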
[15] = P. aeruginosa biofilm formation inhibitors, primary screen, strain PAO1, LB-PBS medium, absorbance 600 nm (AID 1176); further: test concentration not given here; settings: P. aeruginosa PAO1 growth/biofilm, A600, 12 h; higher = more signal
[16] = S. cerevisiae RM11-1a growth modifiers, primary screen, strain RM11-1a, OD600, basal, 24 h (AID 1177); settings: OD600, 24 h, higher = more signal, called active from +8 up or from −8 down;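 further: cultures grown under basal conditions with no added stressor; test concentration not given here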
[17] = E. coli acrAB mutant growth effects, primary screen, E. coli filamentation inducers, strain DRC39, OD650, 24 h (AID 1178); settings: higher = more signal, called active from +8 up or from −8 down;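 further: growth measured as culture turbidity by optical density at 650 nm; test concentration not given here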
[18] = E. coli acrAB mutant growth effects, primary screen, E. coli filamentation inducers, strain DRC39, OD650, 48 h (AID 1179);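 further: screen aims at cell division blockers that make cells filament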; settings: E. coli DRC39 delta-acrAB growth, higher = more signal, called active from +8 up or from −8 down
[19] = RPMI8226 myeloma cell viability, profiling panel, resazurin fluorescence, basal, 24 h, PK04 Diversity Set (AID 1180); settings: higher = more signal;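 further: RPMI8826 multiple myeloma cell line at 5000 cells per well; test concentration not given here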
[20] = molecular target: E3 ubiquitin-protein ligase XIAP (Homo sapiens) (UniProt P98170); assay: XIAP binders, primary screen, biophysical, small-molecule microarray, fluorescence 635 nm (AID 1181); settings: small-molecule microarray binding, higher = more signal;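 further: score merges 667 nm emission and signal to noise over triplicate slides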
Sequence of E3 ubiquitin-protein ligase XIAP (Homo sapiens) (P98170 whole entry, looked up): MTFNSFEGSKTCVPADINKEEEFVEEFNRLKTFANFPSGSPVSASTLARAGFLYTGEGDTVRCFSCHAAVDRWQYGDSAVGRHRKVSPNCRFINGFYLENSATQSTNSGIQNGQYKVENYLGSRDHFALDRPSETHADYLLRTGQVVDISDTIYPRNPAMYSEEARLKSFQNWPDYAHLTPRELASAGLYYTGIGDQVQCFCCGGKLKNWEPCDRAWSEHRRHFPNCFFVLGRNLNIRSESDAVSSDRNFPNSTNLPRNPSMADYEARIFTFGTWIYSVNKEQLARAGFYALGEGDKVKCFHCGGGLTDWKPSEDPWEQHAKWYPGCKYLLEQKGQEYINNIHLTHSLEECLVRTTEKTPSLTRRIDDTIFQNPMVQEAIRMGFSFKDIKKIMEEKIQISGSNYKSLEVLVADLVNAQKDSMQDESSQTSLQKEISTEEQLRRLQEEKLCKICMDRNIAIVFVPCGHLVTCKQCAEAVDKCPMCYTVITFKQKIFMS

Sequence of Dihydroorotate dehydrogenase (quinone), mitochondrial (Plasmodium falciparum (isolate 3D7)) (Q08210 whole entry, looked up): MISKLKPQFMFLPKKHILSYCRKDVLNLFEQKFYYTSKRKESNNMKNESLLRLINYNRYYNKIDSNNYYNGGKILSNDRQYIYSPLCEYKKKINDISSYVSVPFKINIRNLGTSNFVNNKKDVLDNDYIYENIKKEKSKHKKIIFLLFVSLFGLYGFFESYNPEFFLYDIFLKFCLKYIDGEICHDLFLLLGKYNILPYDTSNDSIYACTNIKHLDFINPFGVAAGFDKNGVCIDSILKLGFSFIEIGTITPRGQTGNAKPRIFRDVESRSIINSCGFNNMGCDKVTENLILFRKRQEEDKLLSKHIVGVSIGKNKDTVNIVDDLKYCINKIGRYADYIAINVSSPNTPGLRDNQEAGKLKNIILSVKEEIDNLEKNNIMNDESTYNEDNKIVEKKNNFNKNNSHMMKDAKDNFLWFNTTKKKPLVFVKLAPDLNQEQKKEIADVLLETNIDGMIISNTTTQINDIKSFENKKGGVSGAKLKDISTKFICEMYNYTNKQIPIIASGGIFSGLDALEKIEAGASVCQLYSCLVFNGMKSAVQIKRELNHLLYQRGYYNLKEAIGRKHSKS

Compound	z-score [1]	z-score [2]	z-score [3]	z-score [4]	z-score [5]	z-score [6]	z-score [7]	z-score [8]	z-score [9]	z-score [10]	z-score [11]	z-score [12]	z-score [13]	composite z-score [14]	z-score [15]	z-score [16]	z-score [17]	z-score [18]	z-score [19]	composite z-score [20]
COCCOC(=O)N1C(=O)[C@@]2(c3cc(C#CCNC(N)=O)ccc31)[C@H](c1ccccc1OCCO)N1[C@H](c3ccccc3)[C@H](c3ccccc3)OC(=O)[C@H]1[C@@H]2C(=O)NC[C@H](O)c1ccccc1	-0.991	-0.574	0.0681	-0.344	0.941	-1.64	0.392 (inactive)	-0.305	-0.803	0.868 (inactive)	0.904	2.79 (inactive)	0.335 (inactive)	1.03 (inactive)	0.87 (inactive)	2.1 (inactive)	0.183 (inactive)	-0.32 (inactive)	0.152	-0.0911
CN1C(=O)C2C=CC(C(O)c3ccc(N(C)C)cc3)N(Nc3ccc([N+](=O)[O-])cc3[N+](=O)[O-])C2C1=O (stereo not given)	1.09	-0.459	-0.0167	-0.126	-0.4	-0.672	-1.06 (inactive)	0.0429	-0.0883	0.0697 (inactive)	0.183	0.111 (inactive)	-0.355 (inactive)	-0.548 (inactive)	0.558 (inactive)	-0.29 (inactive)	-0.243 (inactive)	-0.411 (inactive)	0.236	-0.0023
C=CC[C@@]1(C(=O)NCC(O)CO)N=C(c2ccc(OCCCO)cc2)O[C@@H]1c1ccccc1CN=[N+]=[N-] (stereo not given in full)	2.22	0.0076	0.816	0.92	0.0295	1.41	1.62 (inactive)	-0.153	-0.873	0.047 (inactive)	-0.192	-1.14 (inactive)	-0.754 (inactive)	0.592 (inactive)	0.385 (inactive)	-0.0334 (inactive)	0.613 (inactive)	1.52 (inactive)	0.516	0.254
C=CCC(OC(C)=O)[C@@H]1[C@@H](N(Cc2ccc(-c3cccc(C(F)(F)F)c3)o2)C(=O)Cc2ccc(F)cc2)c2cc(OCCCO)ccc2N1C(=O)c1ccc(-c2ccccc2)cc1 (stereo not given in full)	0.468	0.145	0.536	1.16	-0.147	1.88	-1.64 (inactive)	-0.582	0.286	0.303 (inactive)	-0.138	-0.0284 (inactive)	0.314 (inactive)	-0.262 (inactive)	1.11 (inactive)	-0.12 (inactive)	-0.124 (inactive)	-0.143 (inactive)	0.171	-0.184

— PubChem BioAssay
